This note sets out measurements from article PMC3404119, “Topology and Dynamics of the Zebrafish Segmentation Clock Core Circuit”.

Test [1] addresses T1, Her1-GFP homodimer (zebrafish (Danio rerio), UniProt Q90463 1-328).
T1 sequence: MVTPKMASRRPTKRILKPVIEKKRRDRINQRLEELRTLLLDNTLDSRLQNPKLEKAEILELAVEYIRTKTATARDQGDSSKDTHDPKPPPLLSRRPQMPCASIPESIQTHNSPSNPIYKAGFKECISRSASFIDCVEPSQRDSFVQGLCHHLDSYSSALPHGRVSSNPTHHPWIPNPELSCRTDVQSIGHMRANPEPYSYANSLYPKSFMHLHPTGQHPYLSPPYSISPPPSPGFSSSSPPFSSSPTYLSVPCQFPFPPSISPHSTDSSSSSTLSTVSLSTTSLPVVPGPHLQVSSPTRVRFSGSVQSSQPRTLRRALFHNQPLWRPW
As to the kind of experiment: MITOMI; PPARgamma-mCherry co-present (non-interacting control); TnT SP6 wheat germ expression extract on MITOMI chip, 3 h at room temperature; salt and pH not stated; PBS used for washing; high values mean tight binding. The note with it: protein: ivt; tags: C-terminal GFP; chain copies: 2; label: Cy5; dsDNA, one strand shown.

Test [2] has as its target T2, Her7 (coupled to chip, Fig 2D);Hes6-mCherry (zebrafish (Danio rerio);zebrafish …, UniProt Q9I9K1;Q6P0J1 1-206;1-226, |).
T2 sequence 1: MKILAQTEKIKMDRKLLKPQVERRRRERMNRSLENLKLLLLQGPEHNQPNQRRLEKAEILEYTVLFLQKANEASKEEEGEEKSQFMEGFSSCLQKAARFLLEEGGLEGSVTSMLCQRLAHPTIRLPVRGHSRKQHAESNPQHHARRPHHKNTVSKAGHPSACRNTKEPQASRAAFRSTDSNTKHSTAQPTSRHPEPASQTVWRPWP
T2 sequence 2: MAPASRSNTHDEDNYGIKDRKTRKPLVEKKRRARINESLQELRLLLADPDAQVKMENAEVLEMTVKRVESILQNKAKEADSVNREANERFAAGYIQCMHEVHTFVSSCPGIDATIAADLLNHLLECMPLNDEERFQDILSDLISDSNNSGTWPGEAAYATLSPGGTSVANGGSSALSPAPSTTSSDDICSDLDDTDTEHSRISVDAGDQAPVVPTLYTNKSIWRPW
Nature of the test: MITOMI; Her7:Hes6 heterodimer, Her7 coupled to chip and Hes6-mCherry in solution; TnT SP6 wheat germ expression extract on MITOMI chip, 3 h at room temperature; salt and pH not stated; PBS used for washing; high values mean tight binding. The note with it: protein: ivt;ivt; copies: 1;1; label: Cy5; dsDNA, one strand shown.

As for TTGCTCGTGCTT, the binding signal in test [1] is 0.0235 ± 0.00192 relative affinity (strongest site = 1); in test [2], 0.109 ± 0.00195 relative affinity (strongest site = 1).
The corresponding values for TGTCGCGTGCCA are 0.597 ± 0.0246 relative affinity (strongest site = 1) and 0.531 ± 0.00964 relative affinity (strongest site = 1).
As to CGACACGTGCTC, the results for the binding signal in test [1] and in test [2] were 0.416 ± 0.00933 relative affinity (strongest site = 1) and 0.638 ± 0.0296 relative affinity (strongest site = 1), respectively.
Regarding CAGCGCGTGTGC, the figures for the binding signal in test [1] and in test [2] were 0.057 ± 0.0015 relative affinity (strongest site = 1) and 0.179 ± 0.00225 relative affinity (strongest site = 1), respectively.
Consider GCCCACGCGCCG, for which the binding signal in test [1] is 0.119 ± 0.00729 relative affinity (strongest site = 1); in test [2] it was 0.168 ± 0.00251 relative affinity (strongest site = 1).
Take TGCCGCGTGCCG: the binding signal in test [1] was 0.216 ± 0.0104 relative affinity (strongest site = 1); in test [2], 0.369 ± 0.00323 relative affinity (strongest site = 1).
As for CAGCACGTGTCT, the results for the binding signal in test [1] and in test [2] were 0.456 ± 0.0098 relative affinity (strongest site = 1) and 0.679 ± 0.014 relative affinity (strongest site = 1), respectively.
For TATCTCGTGCTG, the binding signal in test [1] was 0.029 ± 0.0011 relative affinity (strongest site = 1); in test [2], 0.0758 ± 0.00824 relative affinity (strongest site = 1).
For CGGCGCGTGCCA, the binding signal in test [1] was 0.73 ± 0.0316 relative affinity (strongest site = 1); in test [2], 0.959 ± 0.0356 relative affinity (strongest site = 1).
For the sequence GGGCACGTGCGC, the figures for the binding signal in test [1] and in test [2] were 0.406 ± 0.00899 relative affinity (strongest site = 1) and 0.542 ± 0.0166 relative affinity (strongest site = 1), respectively.
CATCACGTGAAA: the binding signal in test [1] is 0.018 ± 0.00636 relative affinity (strongest site = 1); in test [2], 0.0344 ± 0.00348 relative affinity (strongest site = 1).
Regarding TCCCACGGGATT, the binding signal was 0.0209 ± 0.00257 relative affinity (strongest site = 1) in test [1] and 0.0207 ± 0.00168 relative affinity (strongest site = 1) in test [2].
For TGGCACGTGTCC, the binding signal was 1 ± 0.0321 relative affinity (strongest site = 1) in test [1] and 1 ± 0.0512 relative affinity (strongest site = 1) in test [2].
Consider CTGCACGTGCAT, for which the binding signal in test [1] is 0.0391 ± 0.00232 relative affinity (strongest site = 1); in test [2], 0.158 ± 0.00223 relative affinity (strongest site = 1).
On to CTGCTCGTGCTT, for which the binding signal was 0.0197 ± 0.00116 relative affinity (strongest site = 1) in test [1] and 0.103 ± 0.00315 relative affinity (strongest site = 1) in test [2].
Take GTTCACGTGTGC: the binding signal is 0.0341 ± 0.00138 relative affinity (strongest site = 1) in test [1] and 0.102 ± 0.00486 relative affinity (strongest site = 1) in test [2].
For the sequence AAGCACGTGATC, the results for the binding signal in test [1] and in test [2] were 0.0423 ± 0.00127 relative affinity (strongest site = 1) and 0.0912 ± 0.0018 relative affinity (strongest site = 1), respectively.
Turning to GGTCGCGTGTGC, the results for the binding signal in test [1] and in test [2] were 0.181 ± 0.0115 relative affinity (strongest site = 1) and 0.182 ± 0.00317 relative affinity (strongest site = 1), respectively.
Consider CCGCGCGTGCCA, for which the binding signal in test [1] was 0.279 ± 0.0129 relative affinity (strongest site = 1); in test [2], 0.516 ± 0.0179 relative affinity (strongest site = 1).
Taken in the same sequence, the figures for AAACACGAGCCA were 0.0562 ± 0.00247 relative affinity (strongest site = 1) and 0.208 ± 0.00306 relative affinity (strongest site = 1).
Taken in the same sequence, the figures for GTTCTCGTGTTT were 0.0171 ± 0.0014 relative affinity (strongest site = 1) and 0.0265 ± 0.0016 relative affinity (strongest site = 1).
